From PubChem BioAssay
The list is not random: actives were taken first. Their share in the collection is about 9.1%.
M1 ag – M1 muscarinic receptor agonism; CHO-M1 cells, Fluo-4 calcium fluorescence, agonist mode; hits give high values; AID 626; 64,000 compounds, 3% hits; B-score at 10 µM;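 active means fluorescence rise, raw or as B-score row- and column-corrected plate score, outside the 99.7% band of its plate's samples, either direction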
M1 antag – antagonists of rat M1 muscarinic receptor; AID 628; CHO-M1 cells, Fluo-4 calcium, ACh EC80 antagonist mode; hits give low values; P08482; 64,000 compounds, 3.4% hits; B-score at 10 µM;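 active means calcium fluorescence response, raw or row-and-column corrected B-score, differing from the plate sample mean either way at a set confidence level, mostly lower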
Target sequence (P08482 whole entry, looked up): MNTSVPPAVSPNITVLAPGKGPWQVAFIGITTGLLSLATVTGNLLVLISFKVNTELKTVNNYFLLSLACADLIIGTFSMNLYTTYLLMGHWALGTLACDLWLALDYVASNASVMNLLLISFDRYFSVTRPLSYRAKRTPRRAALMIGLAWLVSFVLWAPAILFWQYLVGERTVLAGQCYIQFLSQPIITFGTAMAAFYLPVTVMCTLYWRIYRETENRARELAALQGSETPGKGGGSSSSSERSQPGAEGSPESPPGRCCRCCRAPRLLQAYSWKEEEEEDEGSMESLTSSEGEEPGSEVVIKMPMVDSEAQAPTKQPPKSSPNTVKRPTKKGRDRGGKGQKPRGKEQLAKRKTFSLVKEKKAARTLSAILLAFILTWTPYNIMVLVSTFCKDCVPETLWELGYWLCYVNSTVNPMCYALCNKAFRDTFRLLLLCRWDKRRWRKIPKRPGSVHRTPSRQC
mHtt clearance – mutant huntingtin protein clearance | HeLa Exon1htt(103Q)mCFP, aggregate imaging; zero = plate's median compound well | inhibition, % at 1.5 µM | AID 853 | 47,000 compounds, 0.42% hits;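 active means inhibition of aggregate fluorescence above about 70%, also judged a hit by eye on the cell image, limit read from the data, passing the limit was not always enough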;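 further: cells exposed to compound for three days before fixation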
D1 allo mod – D1 dopamine receptor (human) allosteric modulation; P21728; HEK293 D1, CRE-luciferase, dopamine EC30 potentiation; actives deviate in either direction; B-score at 10 µM; 58,000 compounds, 5.9% hits;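 active means luminescence count or its row- and column-corrected plate score outside the 99.7% band of the plate's sample wells, on either side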
D1 mod confirm – D1 receptor (human) allosteric modulation, confirmed | shares compounds with D1 allo mod | HEK293 D1 CRE-luciferase, dopamine EC30 potentiation; hits give high values | luminescence at 10 µM | 2,200 compounds, 88% hits | AID 642;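 active means luminescence in either of two replicates above the same-plate mean plus 3 SD of the low-dose dopamine control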
D1 no dopamine – activates D1 CRE-luciferase signal without dopamine present. luminescence at 10 µM. AID 646. shares compounds with D1 allo mod. HEK293 D1 CRE-luciferase, luminescence, no dopamine; hits give high values. 1,900 compounds, 0.8% hits; in the data active means luminescence above about 3900
Isoprot counter – counter-screen for D1 modulators: isoproterenol response in HEK293 cells; 2,200 compounds, 63% hits; AID 647; shares compounds with D1 allo mod; luminescence at 10 µM; HEK293 D1 CRE-luciferase, isoproterenol EC30 counter-screen; hits give high values;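 active means luminescence in either replicate above plate mean of wells with a partly effective reference agonist dose plus 3 SD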;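 further: isoproterenol raises cAMP through native beta-adrenoceptor Gs so signal bypasses D1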
Starred values were filed as active, the others as inactive.

Nc1nnc(-c2ccccc2)c(-c2ccccc2)n1 was read as M1 ag -0.368, M1 antag 0.0869, mHtt clearance 30.4, D1 allo mod 19.8*, D1 mod confirm 20640*, D1 no dopamine 1704 and Isoprot counter 4536*.
For O=c1oc2ccccc2c2nccnc12 the results were M1 ag 0.158, M1 antag 0.771 and D1 allo mod -0.256.
Screening C1CCC(c2nn3c(-c4n[nH]c5c4CCC5)nnc3s2)CC1 returned M1 ag -0.158, M1 antag 0.0433, mHtt clearance 7.9, D1 allo mod 6.32*, D1 mod confirm 15420*, D1 no dopamine 1752 and Isoprot counter 2504.
Screening CCOC(=O)c1cc2c(=O)n3ccccc3nc2n(CC(C)C)c1=NC(=O)c1ccco1 returned M1 ag -0.0146, M1 antag -0.767, D1 allo mod 8.31*, D1 mod confirm 18960*, D1 no dopamine 1364 and Isoprot counter 4124*.
`CC(CCc1ccccc1)NC(=O)CSc1nc(N)cc(N)n1` (configuration not stated) gave M1 ag 0.57, M1 antag -0.0883, mHtt clearance -55.4 and D1 allo mod -0.13.
Screening CCNc1nc(NCC)nc(N2CC(=O)N(CC(=O)OCC)C2=N)n1 returned mHtt clearance -25.2.
For COc1cccc(Nc2ncccc2C(=O)NCc2ccccc2)c1 the results were M1 ag 3.75*, M1 antag 0.586, mHtt clearance -151.6, D1 allo mod 10.9*, D1 mod confirm 21276*, D1 no dopamine 1540 and Isoprot counter 4236*.
For COc1ccc(N=CC2=C(Nc3ccc(OC)cc3)c3c(C)nn(-c4ccccn4)c3CC2)cc1 the results were mHtt clearance 1.1.
Screening c1coc(CNc2nc(-c3ccncc3)cs2)c1 returned M1 ag -0.914, M1 antag -0.0854, mHtt clearance -69.0, D1 allo mod 3.57*, D1 mod confirm 8460*, D1 no dopamine 1716 and Isoprot counter 3840*.
C=CCN=C(NC#N)SCC(=O)c1cccc(OC)c1 was read as M1 ag -0.701, M1 antag -0.00891, mHtt clearance 20.8, D1 allo mod 11.9*, D1 mod confirm 10808*, D1 no dopamine 1776 and Isoprot counter 3492*.
COc1ccc(CCNC(=O)c2cnn3cccnc23)cc1OC was read as M1 ag -0.383, M1 antag 0.122, mHtt clearance 42.3, D1 allo mod 13.3*, D1 mod confirm 14608*, D1 no dopamine 1264 and Isoprot counter 4912*.
For CCn1c2ccccc2c2nnc(SCC(=O)c3ccccc3)nc21 the results were mHtt clearance -52.5.
For COc1cc(NC(=O)c2ncn[nH]2)cc(OC)c1OC the results were M1 ag 0.366, M1 antag 1.19, mHtt clearance -1.0 and D1 allo mod 0.315.
Screening Cn1c(=O)[nH]c(=O)c2c1nc(N1CCOCC1)n2CCSc1nc2ccccc2[nH]1 returned mHtt clearance -35.2.
For COC(=O)/C(=C1/Oc2cc3c(cc2S1)OCO3)C(F)(F)F the results were M1 ag 0.0656, M1 antag -0.491, D1 allo mod 3.37*, D1 mod confirm 11868*, D1 no dopamine 1480 and Isoprot counter 2652.
Screening CCn1cc(C(=O)NCc2ccccc2OC)c(=O)c2cc(S(=O)(=O)N(C)C)ccc21 returned M1 ag -0.675, M1 antag -0.149, D1 allo mod 7.75*, D1 mod confirm 13952*, D1 no dopamine 1756 and Isoprot counter 5432*.
COc1ccc(-c2coc3cc(O)ccc3c2=O)cc1OC was read as M1 ag -1.83, M1 antag 0.899, D1 allo mod 4.56*, D1 mod confirm 9756*, D1 no dopamine 1616 and Isoprot counter 3120.
Screening COCC(=O)n1nc(NCc2ccc(OC)cc2)nc1NCc1ccc(OC)cc1 returned M1 ag 0.815, M1 antag 1.23 and D1 allo mod 1.47.
`Cn1cnnc1SC(C(=O)Nc1cccc(C(F)(F)F)c1)c1ccccc1` (configuration not stated) gave mHtt clearance 4.4.
CC1CCCC/C1=N\NS(=O)(=O)c1ccc(Br)cc1 (configuration not stated) was read as mHtt clearance -11.9.
Clc1ccccc1-c1nn2c(-c3ccncc3)nnc2s1 was read as mHtt clearance 6.2, D1 allo mod 4.87*, D1 mod confirm 7940*, D1 no dopamine 1776 and Isoprot counter 2952.
COc1ccc(N2CCN(c3nc4c(c(=O)[nH]c(=O)n4C)n3CCCc3ccccc3)CC2)cc1 was read as M1 ag 0.322, M1 antag -0.235 and D1 allo mod 0.182.
For COc1ccccc1CNS(=O)(=O)c1c(C)[nH]c(=O)[nH]c1=O the results were mHtt clearance -28.9.
CC(=O)OC1c2ccccc2C(=O)N1Cc1ccccc1 (configuration not stated) was read as mHtt clearance -6.1.
N#Cc1nc(N2CCCC2)nc(N2CCCC2)n1 was read as M1 ag -1.18, M1 antag 0.0259, mHtt clearance 72.7*, D1 allo mod 5.65*, D1 mod confirm 16648*, D1 no dopamine 1396 and Isoprot counter 5348*.
`Cc1cc(N2CCN(C3CCCC3)CC2)n2nc(C)c(-c3ccccc3)c2n1` gave M1 ag 0.0782, M1 antag 0.0252 and D1 allo mod 0.112.
Screening CC12CC(c3ccccc3O1)C(C(=O)N1CCOCC1)C(=O)N2 (configuration not stated) returned M1 ag -0.0136, M1 antag -0.194, D1 allo mod 3.3*, D1 mod confirm 4036, D1 no dopamine 1440 and Isoprot counter 2292.
For Cc1ccc(C(=O)OCC(=O)Nc2ccccc2)cc1NC(=O)c1ccco1 the results were M1 ag -0.322, M1 antag 0.101, mHtt clearance -1.7, D1 allo mod 4.41*, D1 mod confirm 6808, D1 no dopamine 1724 and Isoprot counter 2780.
Screening CCCC(c1nnnn1Cc1ccc(OC)cc1)N1CCN(c2ccccc2OC)CC1 (configuration not stated) returned M1 ag 1.82, M1 antag -0.782 and D1 allo mod -0.0367.
`COc1ccc(Cn2c(=O)n(Cc3ccco3)c(=N)c3c4c(sc32)COC(C)(C)C4)cc1` gave M1 ag 1.86, M1 antag 0.0378, D1 allo mod 21.1*, D1 mod confirm 22180*, D1 no dopamine 1932 and Isoprot counter 10996*.
